EBV gp42 block: EBV gp42 inhibition | 220,000 compounds, 0.42% hits | AID 1085 | Q1HVG2 | inhibition, % (tested at 21.74 µM) | Fluorescence polarization binding assay, mP read-out; in the data active = inhibition above about 50%
Bcl-xL primary: inhibitors of human Bcl-xL | Q07817 | GST-Bcl-xL / FITC-Bim BH3 peptide fluorescence polarization | inhibition, % at 10.9 µM | 320,000 compounds, 0.7% hits | AID 2129;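 active = inhibition above the mean of all tested compounds plus 3 SD, cutoff set per campaign, cut at about 30% in these data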;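 also: inhibitors lower millipolarization by displacing the labeled peptide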
Target sequence (Q07817 whole entry, looked up): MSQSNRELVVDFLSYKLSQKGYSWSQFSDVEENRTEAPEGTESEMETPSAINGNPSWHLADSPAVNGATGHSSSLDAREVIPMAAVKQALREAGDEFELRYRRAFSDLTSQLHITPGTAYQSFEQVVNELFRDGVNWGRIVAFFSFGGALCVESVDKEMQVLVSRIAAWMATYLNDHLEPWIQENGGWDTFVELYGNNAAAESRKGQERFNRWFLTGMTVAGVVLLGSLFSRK
E coli Lon inh: inhibitors of E. coli Lon protease | P0A9M0 | purified E. coli Lon protease, fluorescence polarization | inhibition, % at 7.94 µM | 360,000 compounds, 0.42% hits; in the data active = inhibition above about 13%, passing the limit was not always enough
GLD-1 TGE inh: GLD-1-TGE RNA interaction inhibition (C. elegans) | Q17339 | purified GLD-1 + fluorescein TGE RNA, fluorescence polarization | inhibition, % at 5.96 µM | 320,000 compounds, 0.44% hits;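 active = percent inhibition above a per-plate cutoff, the plate mean of test compounds plus 3 SD, cut at about 30% in these data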
MEX-5 binding: C. elegans MEX-5 TCR-2 RNA binding activity. MEX-5/FITC-TCR2 RNA binding, fluorescence polarization; stronger effect = lower value. activity score (negative = inhibition of binding), % at 10 µM. Q9XUB2. 300,000 compounds, 0.38% hits. AID 1832;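 active = inhibition past about -25% in most replicates, and total fluorescence under double the plate's negative control median, limit read from the data; inconclusive = replicates evenly split on the limit, or fluorescence at least double controls; inactive = too little inhibition in most replicates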
MCL1-BIM inh: disrupts human MCL1 binding to BIM-BH3 peptide; GST-MCL1 / FITC-Bim-BH3 fluorescence polarization; inhibition, % at 10.9 µM; 320,000 compounds, 0.68% hits; AID 2057;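 active = inhibition above the mean inhibition of all tested compounds plus 3 SD, set per campaign, cut at about 40% in these data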;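 also: higher means more loss of mP so more displacement of Bim peptide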
Target sequence (Q07820 whole entry, looked up): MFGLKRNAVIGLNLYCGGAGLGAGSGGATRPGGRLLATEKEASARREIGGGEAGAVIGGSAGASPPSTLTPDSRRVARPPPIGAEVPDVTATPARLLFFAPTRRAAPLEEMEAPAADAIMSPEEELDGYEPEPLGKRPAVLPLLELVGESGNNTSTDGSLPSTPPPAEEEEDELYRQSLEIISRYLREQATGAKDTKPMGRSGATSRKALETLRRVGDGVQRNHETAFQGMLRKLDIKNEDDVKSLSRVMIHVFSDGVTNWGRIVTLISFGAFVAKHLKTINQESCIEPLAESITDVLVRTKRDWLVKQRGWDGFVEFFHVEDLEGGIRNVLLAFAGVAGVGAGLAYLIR
Of the large screens only hits and unclear results are named; the others gave an inactive call. Sampled rows, rich in hits. Any-hit rate of the full collection: about 1.5%.

C=CC[C@H](CC(=O)N(CCO)Cc1ccccc1)C(=O)N[C@@H](C)COC(=O)[C@H](CC=C)CC(=O)OC(C)(C)C	none (no result: EBV gp42 block, Bcl-xL primary, MEX-5 binding, MCL1-BIM inh)
COc1ccc(-c2nc3ccccc3nc2-c2ccccc2)cc1	none
COc1ccc(S(=O)(=O)NCCc2nnc3ccc(SCC(=O)Nc4nc(C)cs4)nn23)cc1	none
O=C(N=Nc1c(O)[nH]c2ccccc12)c1cc(-c2ccc(F)cc2)n[nH]1	EBV gp42 block 61
CCOC(=O)c1c(-c2ccccc2)c(C(C)=O)c(=O)n(C)c1C	none
O=C(N=c1ccn(-c2nc3ccccc3nc2NS(=O)(=O)c2ccccc2)cc1)c1cccs1	none
CCNC(=O)NC(=O)CSc1ccc(S(=O)(=O)N2CCCCC2)cn1	none (no result: EBV gp42 block, MEX-5 binding)
O=C(COC(=O)c1c2c(nc3ccccc13)CCN(Cc1ccccc1)C2)Nc1c(F)cccc1F	Bcl-xL primary 34, GLD-1 TGE inh 39, MCL1-BIM inh 41
CN(C)c1ccnc2sc(C(=O)c3ccc(Br)cc3)c(N)c12	EBV gp42 block 73
CN(C)c1ccc(/C=N/NC2=NS(=O)(=O)c3ccccc32)cc1	MEX-5 binding -41.2 (no result: EBV gp42 block)
CSC1=NSC2=NC(=O)/C(=C/c3coc4ccccc4c3=O)C(=N)N12	EBV gp42 block 73.8, Bcl-xL primary 43.7, MCL1-BIM inh 52.4 (no result: MEX-5 binding)
O=C1/C(=C/C=C/c2ccco2)SC(=S)N1c1ccc(O)cc1	none
Cc1nn(C)cc1C1C2=C(CC(C)(C)CC2=O)N(c2ccccc2)C2=C1C(=O)CC(C)(C)C2	none
O=C(Nc1ccncc1)Nc1ccc(F)cc1F	EBV gp42 block 73.3
Cc1c(Cl)cccc1Nc1nc(NCCO)c2ccccc2n1	none (no result: EBV gp42 block)
CSc1nc(N(CCO)CCO)c2sc3nc(-c4ccco4)c4c(c3c2n1)CCC4	EBV gp42 block 56 (no result: Bcl-xL primary, GLD-1 TGE inh, MCL1-BIM inh)
Cn1c(=O)c2c(ncn2CC(=O)OCC(=O)NCc2ccccc2Cl)n(C)c1=O	none
CCCCOC(=O)c1ccc(N=Nc2c(C)c(C#N)c(O)[nH]c2=O)cc1	MEX-5 binding -63.4
Cc1cccc(N2CCN(S(=O)(=O)c3ccc(-c4ccc(=O)[nH]n4)o3)CC2)c1C	none (no result: EBV gp42 block)
C=CCc1cccc(/C=N/NC(=O)c2ccc3nc[nH]c3c2)c1O	none (no result: EBV gp42 block)
CN1CCCN(C(=O)CC2(CC(=O)O)CCCCC2)CC1	none
COC(=O)c1cc(NC(=O)c2ccccc2)c(=O)oc1C/C=N\OCc1ccc(Cl)cc1Cl	none
O=C(/C=C/c1ccc(O)c(O)c1)OC1C(O)CC(OC(=O)/C=C/c2ccc(O)c(O)c2)(C(=O)O)CC1O (stereo not drawn)	MEX-5 binding -32
Cc1ccc2[nH]c(O)c(N=NC(=O)c3ccc(NS(=O)(=O)c4cccs4)cc3)c2c1	EBV gp42 block 58
Nc1ccc(C(=O)N/N=C/c2sc(N3CCOCC3)nc2-c2ccccc2)cc1	none
Cc1nc2ccccc2c(=O)n1/N=C/c1ccccc1O	none (no result: MEX-5 binding)
CCOC(=O)N1CCC(NC(=O)c2oc3c(C)c(C)ccc3c2C)CC1	none (no result: EBV gp42 block)
O=C1CNC(=S)N1CCc1ccc(O)c(O)c1	MEX-5 binding -30.0
Cc1nc(C)c(-c2ccc(SCC(=O)Nc3cccc(Cl)c3)nn2)s1	none (no result: EBV gp42 block)
COc1ccc(-n2nc3c(=O)[nH][nH]c3cc2=O)cc1	MEX-5 binding -78.9
Cc1ccccc1NC(=S)N/N=C1\CC(C)(C)Oc2ccc(O)cc21	Bcl-xL primary 82
COc1ccc(Sc2ccccc2CN(C)C)cc1OC	none
CCCCn1c(N)c(N(CCOC)C(=O)c2cccc(S(=O)(=O)N(CC)c3ccccc3)c2)c(=O)[nH]c1=O	none (no result: EBV gp42 block)
O=C(O)CCCCCn1c(SCC(=O)c2ccc(O)c(O)c2)nc2ccsc2c1=O	MEX-5 binding -26.9
COc1ccc(C(=O)c2sc3nc(C)cc(-c4cccs4)c3c2N)cc1OC	EBV gp42 block 61, MEX-5 binding -53
Cc1cc2cc(CCNC(=O)CCc3ccccc3)c(=O)[nH]c2cc1C	none (no result: EBV gp42 block)
CNCc1ccccc1Sc1ccc(O)c(O)c1	MEX-5 binding -53.6
O=c1c2ccccc2nc2n1CC/C2=C\c1ccccc1[N+](=O)[O-]	EBV gp42 block 66 (no result: Bcl-xL primary, E coli Lon inh, GLD-1 TGE inh, MEX-5 binding, MCL1-BIM inh)
CC(C)c1cc(C(=O)N2CCCC(C(=O)c3ccc4ccccc4c3)C2)on1 (stereo not drawn)	none
Cc1ccc(/C=C2\Oc3c(ccc(O)c3CN3CCN(C)CC3)C2=O)cc1	Bcl-xL primary 46.1, MEX-5 binding inconclusive, MCL1-BIM inh 42.0
CCc1ccc(NC(=O)/C(C#N)=C/c2cc3ccc(C)cc3nc2N2CCOCC2)cc1	MEX-5 binding -40.7
C/C(=N/OC(=O)c1ccc(C(F)(F)F)cc1)c1oc(C)nc1C	none
CCCCn1c(O)c(N=Nc2ccccn2)c2ccccc21	MEX-5 binding -31
COCCCn1c(=N)c(C(=O)NCc2ccc3c(c2)OCO3)cc2c(=O)n3cccc(C)c3nc21	none (no result: EBV gp42 block, Bcl-xL primary, GLD-1 TGE inh, MEX-5 binding, MCL1-BIM inh)
COc1cc(C(=O)NC(c2ccccc2)c2ccccc2)cc(OC)c1C	MEX-5 binding -46.8 (no result: EBV gp42 block)
CCOc1ccc(/C=C2/SC(=O)NC2=S)cc1	Bcl-xL primary 48.2, GLD-1 TGE inh 67.3, MCL1-BIM inh 50.3
Cc1cc(OCc2cccc(S(=O)(=O)N3CCOCC3)c2)ccc1Cl	none (no result: EBV gp42 block, MEX-5 binding)
CC1=C[C@H]2OC(=O)[C@@H](C)[C@H]2C[C@@H]2[C@H]1C[C@@H](O)[C@@]2(C)O	GLD-1 TGE inh 114.4
CC(C)(C)C(=O)c1sc2nc(-c3cccs3)cc(C(F)(F)F)c2c1N	MEX-5 binding -74
COc1cc(CN(C(=O)c2ccco2)C2CCS(=O)(=O)C2)cc(OC)c1OC (stereo not drawn)	none (no result: EBV gp42 block)
CC1Sc2ccc(C#N)cc2N(Cc2cccc(C(F)(F)F)c2)C1=O (stereo not drawn)	none (no result: EBV gp42 block, Bcl-xL primary, GLD-1 TGE inh, MEX-5 binding, MCL1-BIM inh)
N=c1c(C(=O)NCc2ccco2)cc2c(=O)n3ccccc3nc2n1Cc1ccccc1	Bcl-xL primary 37.6, MCL1-BIM inh 48.2
Cc1ccc(CNC(=O)c2cccc3c2C(=O)c2ccc(N4CCCCC4)cc2S3(=O)=O)cc1	GLD-1 TGE inh 71 (no result: EBV gp42 block, MEX-5 binding)
COc1ccc(NC(=O)Nc2c(O)ccc3ccccc23)cc1	Bcl-xL primary 30 (no result: EBV gp42 block)
Cc1cc(C)cc(-n2ncc3c2CCCC3NC(=O)c2csnn2)c1 (stereo not drawn)	none (no result: EBV gp42 block)
C[C@H](CO)N1C[C@H](C)[C@@H](CN(C)CC2CCCCC2)Oc2ccc(NC(=O)Cn3cnnn3)cc2C1=O	none (no result: EBV gp42 block, Bcl-xL primary, MEX-5 binding, MCL1-BIM inh)
C[C@@H]1O[C@@H](Oc2c(-c3cc(O)c(O)c(O)c3)oc3cc(O)cc(O)c3c2=O)[C@H](O)[C@H](O)[C@H]1O	MEX-5 binding -57.5
N#C/C(=C\c1ccccc1[N+](=O)[O-])C(=O)NCc1ccccc1	Bcl-xL primary 33.9
CCOC(=O)C1CCCN(Cc2ccc(OC)c(OCc3ccccc3)c2)C1 (stereo not drawn)	none (no result: EBV gp42 block)
COCOCCn1cc(CN2CCS(=O)(=O)N(Cc3ccc(-c4ccc(Cl)c(Cl)c4)cc3)C(C(C)C)C2=O)nn1 (stereo not drawn)	none (no result: EBV gp42 block, Bcl-xL primary, GLD-1 TGE inh, MEX-5 binding, MCL1-BIM inh)
Cc1cccc2nc3ccccc3cc12	none (no result: EBV gp42 block)
